HT1080 IDH1KD tx: qHTS for induction of synthetic lethality in tumor cells producing 2HG: qHTS for the HT-1080-IDH1KD cell line; AID 686971, 2013; HT-1080 IDH1 knockdown viability, ATP luminescence, 48 h; Potency, µM (top dose mostly 46.1 µM), without a hit: at the top dose activity, negative = toxicity, hits mostly cytotoxic; 360,000 tested, 2% active;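 further: 0% = DMSO wells and -100% = cell-free medium wells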
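IDH1KD HT-1080 cells, 750/well, RPMI + 5% FBS; compound pinned after 2 h settling; 48 h, 37 °C; CellTiter-Glo luminescence; % activity normalised to DMSO and no-cell wells; curves fitted, classed by r2 and efficacy.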
ATXN viability: Viability Counterscreen for Primary qHTS for Inhibitors of ATXN expression | S2 cells (HEK-293 line with an ATXN2-luciferase reporter) viability, CellTiter-Fluor protease fluorescence, 24 h | Potency, µM (series often up to 56.7 µM), actives largely listed as cytotoxic | 400,000 tested, 0.49% active | AID 651635, 2014; further: nearly all actives have a fitted effect of over 40% in size
ATXN2 expr inh: Primary qHTS for Inhibitors of ATXN expression; HEK-293 ATXN2-luciferase reporter, luminescence, 24 h; Potency, µM (top dose mostly 57 µM), without a hit: at the highest dose activity change, negative = inhibition, usual class: inhibitors; 360,000 tested, 0.72% active; AID 1745845, 2022; further: on the % scale 0 is the no-effect control and ±100 the full control effect; nearly all actives have a fitted effect of over 55% in size
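qHTS (up to 57 uM final) was run with 24 h compound exposure of reporter cells at 37 °C. Each well was multiplexed: SteadyGlo luminescence measured ATXN2-luciferase expression after a fluorogenic Gly-Phe-AFC viability readout (25 uM final).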
HT1080NT lethal: qHTS for induction of synthetic lethality in tumor cells producing 2HG: qHTS for the HT-1080-NT fibrosarcoma cell line; Potency, µM (doses to about 46.1 µM), without a hit: top-dose activity, negative = less viability, hits mostly cytotoxic; 360,000 tested, 1.6% active; HT-1080-NT fibrosarcoma viability, CellTiter-Glo ATP luminescence, 48 h; AID 686970, 2013;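 further: NT is the 2HG producing partner of a matched IDH1 knockdown line; 0% = DMSO-treated cells and -100% = media-only wells without cells; nearly all actives have a fitted effect of over 55% in size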
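Viability by CellTiter-Glo luminescence after 48 h compound exposure at 37C of HT-1080-NT cells (750/well, RPMI, 5% FBS). % activity scaled between DMSO wells and medium-only wells, then curve-fitted and categorized by curve class.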
KB-V1 cytotox: qHTS assay for MDR1-selective chemotherapeutics: Primary screen using the drug-selected MDR subline cells KB-V1 | KB-V1 MDR cells viability, CellTiter-Glo, 72 h | Potency, µM (series often up to 46.1 µM), actives largely listed as cytotoxic | 400,000 tested, 3.4% active | AID 1347076, 2019; further: on the % scale 0 is the no-effect control and ±100 the full control effect; nearly all actives have a fitted effect of over 60% in size
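Compound-treated KB-V1 multidrug-resistant cells, 72 h, 37 degrees C; viability by CellTiter-Glo. Fitted qHTS curves give the values.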
KB-3-1 cytotox: qHTS assay for MDR1-selective chemotherapeutics: Primary screen using the parental adenocarcinoma cell KB-3-1. Potency, µM (series often up to 46.1 µM), usual class: cytotoxic. KB-3-1 viability, CellTiter-Glo ATP luminescence, 72 h. AID 1347075, 2019. 400,000 tested, 1.4% active; further: on the % scale 0 is the no-effect control and ±100 the full control effect; nearly all actives have a fitted effect of over 60% in size
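Here the drug-naive KB-3-1 line serves as comparator for MDR sub-line selectivity; cells received compound titrations, 72 h at 37 °C, then CellTiter-Glo readout.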
* hit, by the source's call; [ ] = another dose, or the depositor's remark. An excerpt weighted towards active compounds, which were near 6.2% of everything screened. The call rests on the fitted dose curve; in most records, active means well fitted curve in the direction sought with a large enough effect; inconclusive means small, poorly fitted or top-dose-only effect, or another doubt; inactive means no such curve, though single readings can be large; an effect the other way counts as inactive or inconclusive. Potency means the concentration at half of the fitted maximal effect.

How did O=C1C=C(Nc2ccc(O)cc2)C(=O)c2ccccc21 do in these assays?
HT1080 IDH1KD tx: 20.6µM*; ATXN viability: inconclusive; ATXN2 expr inh: -24.6%; HT1080NT lethal: 25.9µM*; KB-V1 cytotox: inconclusive; KB-3-1 cytotox: inconclusive

What do the screens show for `Cc1nc(SCC(=O)N2CCN(c3ccccn3)CC2)c(C#N)c(C)c1C`?
HT1080 IDH1KD tx: 6.8%; ATXN viability: inactive; ATXN2 expr inh: -16.4%; HT1080NT lethal: 8.4%; KB-V1 cytotox: 7.31µM*; KB-3-1 cytotox: inactive

Results for CCC(C)(C)NC(=O)C(c1cccn1C)N(Cc1ccccc1)C(=O)Cn1nnc2ccccc21 (centres undefined) ?
HT1080 IDH1KD tx: 20.3%; ATXN viability: inactive; ATXN2 expr inh: 23.0%; HT1080NT lethal: 7.6%; KB-V1 cytotox: 2.59µM*; KB-3-1 cytotox: inactive

What do the screens show for `O=C(c1cccc(F)c1)N1CCN(c2cc(N3CCCCC3)c(F)cc2[N+](=O)[O-])CC1`?
HT1080 IDH1KD tx: 2.4%; ATXN viability: inactive; ATXN2 expr inh: -9.4%; HT1080NT lethal: 0.0%[9.24 µM]; KB-V1 cytotox: 18.4µM*; KB-3-1 cytotox: inconclusive

How did CCCNC(=O)NS(=O)(=O)c1ccc(Cl)cc1 do in these assays?
HT1080 IDH1KD tx: 8.4%; ATXN viability: inactive; ATXN2 expr inh: 3.5%; HT1080NT lethal: -0.4%; KB-V1 cytotox: inactive; KB-3-1 cytotox: inactive

What do the screens show for `Cc1ccc(OCCn2cc(C(=S)N3CCCC3)c3ccccc32)cc1C`?
HT1080 IDH1KD tx: 7.31µM*; ATXN viability: inconclusive; ATXN2 expr inh: -14.8%; HT1080NT lethal: inconclusive; KB-V1 cytotox: 5.17µM*; KB-3-1 cytotox: 5.8µM*

How did CCOc1ccc(N=C2NC(=O)S/C2=C\c2ccc(N(C)C)cc2)cc1 do in these assays?
HT1080 IDH1KD tx: -17.3%; ATXN viability: inactive; ATXN2 expr inh: 12.2%; HT1080NT lethal: -5.0%; KB-V1 cytotox: 20.6µM*; KB-3-1 cytotox: inactive

Results for CC(=O)c1ccc(N2CCN(c3ncnc4onc(C)c34)CC2)cc1 ?
ATXN viability: inactive; ATXN2 expr inh: -13.7%; KB-V1 cytotox: inconclusive; KB-3-1 cytotox: 20.6µM*

Results for CCn1nc(C)c(Br)c1C(=O)Sc1ccccc1Cl ?
HT1080 IDH1KD tx: inconclusive; ATXN viability: inactive; ATXN2 expr inh: -3.1%; HT1080NT lethal: 16.4µM*; KB-V1 cytotox: inactive; KB-3-1 cytotox: inactive

How did Oc1cc(-c2ccc(N3CCCCC3)nc2)cc2cccnc12 do in these assays?
ATXN viability: inactive; ATXN2 expr inh: inconclusive; KB-V1 cytotox: inconclusive; KB-3-1 cytotox: 5.17µM*

Results for Cc1ccc(C(=O)n2nc(C)c(S(=O)(=O)N3CCOCC3)c2C)cc1C ?
ATXN viability: inactive; ATXN2 expr inh: 14.5%; KB-V1 cytotox: inactive; KB-3-1 cytotox: inactive

Results for Cc1nc2c(-c3ccccc3)c(C)nn2c(N)c1-c1ccccc1 ?
HT1080 IDH1KD tx: inconclusive; ATXN viability: inactive; ATXN2 expr inh: 113.4%; HT1080NT lethal: inconclusive; KB-V1 cytotox: inconclusive; KB-3-1 cytotox: inconclusive

How did c1cncc(-c2nc(N3CCOCC3)c3c4c(sc3n2)CCC4)c1 do in these assays?
HT1080 IDH1KD tx: -6.6%; ATXN2 expr inh: inconclusive; HT1080NT lethal: 3.3%; KB-V1 cytotox: inactive; KB-3-1 cytotox: inactive

Results for Cc1ccc(NC(=O)c2cc(N3C(=O)C=CC3=O)ccc2N2CCOCC2)cc1 ?
HT1080 IDH1KD tx: 23.1µM*; ATXN viability: inconclusive; ATXN2 expr inh: inconclusive; HT1080NT lethal: inconclusive; KB-V1 cytotox: inactive; KB-3-1 cytotox: inconclusive

How did CN1CCN(c2nc3ccccc3nc2C(C#N)S(=O)(=O)c2ccccc2)CC1 (centres undefined) do in these assays?
HT1080 IDH1KD tx: -1.4%; ATXN viability: inactive; HT1080NT lethal: -0.6%; KB-V1 cytotox: inactive; KB-3-1 cytotox: inconclusive

How did O=C(Nc1ccc[n+](CC(=O)c2cccc3ccccc23)c1)c1ccccc1 do in these assays?
HT1080 IDH1KD tx: inconclusive; ATXN viability: inactive; ATXN2 expr inh: inconclusive; HT1080NT lethal: inconclusive; KB-V1 cytotox: inactive; KB-3-1 cytotox: 23.1µM*

How did CN(N=O)c1ccc(/C=C/c2ccccc2)cc1 do in these assays?
KB-V1 cytotox: inactive; KB-3-1 cytotox: inactive

What do the screens show for `CCOC(=O)c1ccc(NC(=O)CC2C(=O)N(c3ccc(F)cc3)C(=O)N2CCC(C)C)cc1` (centres undefined)?
HT1080 IDH1KD tx: inconclusive; ATXN viability: inactive; ATXN2 expr inh: 16.2%; HT1080NT lethal: 5.5%[9.24 µM]; KB-V1 cytotox: inconclusive; KB-3-1 cytotox: 20.6µM*

How did CCOC(=O)c1cc(S(=O)(=O)Nc2ccc(Br)c(C)c2)[nH]n1 do in these assays?
ATXN viability: inactive; ATXN2 expr inh: 1.7%; KB-V1 cytotox: inactive; KB-3-1 cytotox: inactive

How did CC(OC(=O)c1ccccc1NS(=O)(=O)c1cccc(N)c1)C(=O)N(C)Cc1ccccc1 (centres undefined) do in these assays?
HT1080 IDH1KD tx: 3.3%; ATXN viability: inconclusive; ATXN2 expr inh: -1.2%; HT1080NT lethal: 4.2%; KB-V1 cytotox: 3.66µM*; KB-3-1 cytotox: inconclusive

What do the screens show for `COc1cc(NC(=O)CCN2CCN(Cc3ccccc3)CC2)cc(OC)c1`?
HT1080 IDH1KD tx: 3.4%; ATXN viability: inactive; ATXN2 expr inh: -0.9%; HT1080NT lethal: 7.4%; KB-V1 cytotox: inactive; KB-3-1 cytotox: inactive

How did CCC1(c2ccc(F)cc2)NC(=O)N(CC(=O)N2CCc3ccccc32)C1=O (centres undefined) do in these assays?
HT1080 IDH1KD tx: -15.7%; ATXN viability: inactive; ATXN2 expr inh: 8.1%; HT1080NT lethal: -8.9%[9.24 µM]; KB-V1 cytotox: inactive; KB-3-1 cytotox: inactive

How did CCN(CC)CCn1c(=S)[nH]c2cc(Cl)ccc2c1=O do in these assays?
HT1080 IDH1KD tx: inconclusive; ATXN viability: inactive; ATXN2 expr inh: -20.9%; HT1080NT lethal: 17.8µM*; KB-V1 cytotox: inactive; KB-3-1 cytotox: inactive

Results for CN(CC(=O)Nc1c(Cl)cccc1Cl)C(=O)c1ccccc1-c1nc2ccccc2s1 ?
HT1080 IDH1KD tx: -10.0%; ATXN viability: inactive; ATXN2 expr inh: -14.6%; HT1080NT lethal: -5.9%; KB-V1 cytotox: 8.2µM*; KB-3-1 cytotox: inactive

What do the screens show for `Cc1sccc1Br`?
ATXN viability: inactive; ATXN2 expr inh: 4.8%

What do the screens show for `CCCN1CNc2c(c(=O)[nH]c(=S)n2CCCc2ccccc2)C1`?
HT1080 IDH1KD tx: -28.9%; HT1080NT lethal: -23.0%

How did COC(=O)CNC(c1ccccc1Cl)c1cc(Br)ccc1NS(=O)(=O)c1ccc(C)cc1 (centres undefined) do in these assays?
HT1080 IDH1KD tx: -26.6%; ATXN viability: inconclusive; ATXN2 expr inh: -14.2%; HT1080NT lethal: -21.8%; KB-V1 cytotox: 18.4µM*; KB-3-1 cytotox: inconclusive

Source: PubChem
